Compounds with a hit are over-represented: about 1.3% of the library has one in this group of screens.
ugtP null kill – compounds lethal to S. aureus RN4220 ugtP deletion mutant. 0.54% of 330,000 active. OD600 growth, 16 h. growth inhibition, % (concentration not given with the values); in the data active = growth inhibition above about 68%;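 note: plate controls were untreated wells for no effect and antibiotic for full effect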
RN4220 kill – kills Staphylococcus aureus RN4220. 0.33% of 330,000 active. S. aureus RN4220 growth, OD600, 16 h. inhibition, % (test concentration not listed). AID 1259311; in the data active = inhibition above about 85%;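 note: plate controls were untreated cells for no effect and reference antibiotic for full effect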
Mtb bLac sens – beta-lactam sensitization of Mtb H37Rv. AID 434955. M. tuberculosis H37Rv growth with meropenem, percent inhibition. 0.27% of 330,000 active. inhibition, % at 25 µM; call rule not given here;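 note: growth measured after seven days incubation then overnight dye step; 0% = bacteria only wells and 100% = bacteria with antibiotic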
SARS 3CLpro inh – SARS-CoV 3CLpro protease inhibition; 0.14% of 290,000 active; AID 1706; recombinant SARS-CoV 3CLpro, quenched FRET peptide cleavage; inhibition, % at 6 µM; P0C6X7; in the data active = inhibition above about 12%
MazEF act – activators of E. coli MazEF toxin-antitoxin RNase | FAM/BHQ RNA-DNA oligo cleavage fluorescence, 5 h | 0.32% of 350,000 active | AID 504720 | P0AE70 | activation, % at 20 µM; in the data active = activation above about 50%
Target sequence (P0AE70 whole entry, looked up): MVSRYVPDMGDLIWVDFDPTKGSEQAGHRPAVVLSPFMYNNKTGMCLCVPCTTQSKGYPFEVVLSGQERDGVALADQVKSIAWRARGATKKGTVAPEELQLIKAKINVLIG
CCHF vOTU inh – CCHFV vOTU protease inhibition. Pep-AMC fluorescence. inhibition, % at 11.5 µM. 0.55% of 370,000 active. AID 651958; in the data active = inhibition above about 30%; note: 0% = vehicle wells with enzyme and 100% = no enzyme wells
Starred values were filed as active, the others as inactive; . = not tested or not shown; + = active, no number; ! = repeats disagree.

SMILES	ugtP null kill	RN4220 kill	Mtb bLac sens	SARS 3CLpro inh	MazEF act	CCHF vOTU inh
N=c1c2c(-c3ccccc3)c(-c3ccccc3)n(Cc3ccccc3)c2ncn1CCO	91*	-3	82	6	31	4
S=c1[nH]nc(C2CCCCC2)n1N=Cc1ccc(Cl)cc1	-9	4	.	.	.	.
CC(CC(=O)Nc1ccc(C)c(Cl)c1)=NNC(=O)c1ccncc1	-7	5	.	.	.	.
CC(C)n1cc(/C=C/c2cc[n+](C)cc2)c2ccccc21	2	2	.	-16	69*	1
O=C(NNC(=O)c1cccc2ccccc12)c1ccc(Br)cc1	6	12	.	.	66*	-11
O=C(CSCC(=O)Nc1ccccc1)N/N=C/c1c(O)ccc2ccccc12	.	.	.	1	86*	-6
C=C(C)C(=O)Nc1cccc(C2=NOC3(C2)CC(C(N)=O)N(C(=O)c2ccccc2C(=O)c2ccccc2)C3)c1 (configuration not stated)	2	4	.	.	.	.
CC(=NNc1ncc(Cl)cc1Cl)c1ccc(OC(F)F)cc1	9	7	.	.	.	.
Cc1ccc(C(=O)Nc2ccc(Br)cc2)cc1S(=O)(=O)Nc1ccccn1	7	1	8	-3	125*	15
COc1cc(C=NNC(=O)c2ccncc2)ccc1OCC(=O)Nc1ccccc1	1	2	.	.	.	.
Cc1cccc(NC(=O)CCC(=O)NN=Cc2cc([N+](=O)[O-])ccc2O)c1	84*	94*	.	.	.	.
CCN(CC)c1ccc(-c2c(C#N)c(N)nc(OC)c2C#N)cc1	10	8	24	3	75*	-14
CSc1ccc(C=NN2CCN(Cc3ccc(C)cc3C)CC2)cc1	16	1	.	.	.	.
C=CCC(CC(=O)NC(CO)Cc1ccccc1)C(=O)NC(COC(=O)C(CC=C)Cc1ccc(F)cc1)Cc1ccccc1 (configuration not stated)	18	9	.	.	.	.
CCCNS(=O)(=O)c1ccc(CCC(=O)Nc2cc(Cl)ccc2Oc2ccccc2)cc1	-13	-2	.	3	0	2
COc1ccccc1NC(=O)c1ccc(NC(=O)Cc2n[nH]c(=O)c3ccccc23)cc1	7	1	6	-5	72*	-15
N#CC(=NNc1ccccc1)C(=N)N1CCCCC1	4	2	.	.	.	.
COc1ccccc1NC(=S)NC(=O)/C=C/c1cccs1	+	90	-4	5	4	7
CCOC(=O)c1ccc(N2CCCCC2)c(NS(=O)(=O)c2cccc(C(F)(F)F)c2)c1	88*	1	4	-1	5	9
Cc1cc(C)n(-c2nc(-c3cccc(Cl)c3)cs2)n1	88*	0	98	-3	-11	5
N#C/C(=C\c1ccc(-c2ccc(F)cc2)o1)C(=O)Nc1nc(-c2cccs2)cs1	-15	6	5	2	128*	2
CC(=O)n1cc(C2C=C(C(=O)N3CCN(Cc4ccc5c(c4)OCO5)CC3)OC(OCCCCO)C2)c2ccccc21 (configuration not stated)	-19	3	.	.	.	.
CCOc1ccc2c(c1)S/C(=C\c1cccs1)C(=O)N2	2	-3	-1	3	77*	12
CC(=CCC1=C(C)C(=O)c2ccccc2C1=O)CCCC(C)CCCC(C)CCCC(C)C (configuration not stated)	-1	8	.	.	.	.
S=c1[nH]nc(C2CCCCC2)n1N=Cc1cccc(Cl)c1Cl	-13	2	.	.	.	.
SMILES	ugtP null kill	RN4220 kill	Mtb bLac sens	SARS 3CLpro inh	MazEF act	CCHF vOTU inh
CN(C)c1ccc(/C=N/N(CCC#N)C2=NS(=O)(=O)c3ccccc32)cc1	.	.	-2	-2	140*	-14
CC(C(=O)NC1C(=O)N2C(C(=O)O)=C(CSc3nnnn3C)CSC12)n1cc(Br)cn1 (configuration not stated)	100*	100*	25	-1	2	-3
CCC(C)C(C(=O)N1CCNCC1)n1cc(C(N)CC(C)C)nn1 (configuration not stated)	-6	-4	.	.	.	.
CN(C)c1ccc(-c2cc(O)c3ncccc3c2)cc1	.	.	100	.	4	9
CNC(=O)c1ccc(-c2cc(C(F)(F)F)nn2C)s1	5	3	5	0	-3	-10
CC1OC(OC2C(Oc3cc(O)c4c(c3)OC(c3ccc(O)cc3)CC4=O)OC(CO)C(O)C2O)C(O)C(O)C1O (configuration not stated)	-6	2	.	.	.	.
CSc1ccc(Cl)c(C(=O)NCCOc2cc(C)ccc2C(C)C)c1	99*	97*	13	2	1	-9
O=C(NN=Cc1cn(-c2ccccc2)nc1-c1ccc(F)cc1)c1ccc(Br)o1	-20	-36	.	.	.	.

Assay outcomes from PubChem.
